In the supplement of paper PMC10849652:
About 8,800 targets were measured; listed, in parts, are those with a hit and a random draw of the rest. About 0.5% of all pairs of compound and target were hits. A number with no mark means an inactive call.

How the values were obtained:
Assay in all cases: log2 fold change, soluble protein after heating vs DMSO (PISA); higher = thermal stabilisation; K562 lysate, 10 uM; active = over 0.2 and 3.5 SD of the protein, either way, in both replicates (recomputed)
[1] = compound: C1=CC=C(C=C1)[C@H](COC2=CC3=C(C=C2)NC(=O)N3)NC(=O)C4=CC=CN(C4=O)CC5=CC(=C(C=C5)F)F
Outline: (§1)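 The values are log-two fold changes in thermal stability compared with solvent controls and come from duplicates. They were obtained by TMTpro 16plex LC-MS/MS, with channel sums equalised, on the supernatant after 21,000xg for 90 min. That supernatant came from crude K562 extract at 1 mg/mL protein treated with 10 μM compound for 30 min, heated for 3 min across 48°C-58°C, pooled and brought to 0.5% NP-40 at 4°C.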

[2] = compound: CC1=C(SC2=C1C(=N[C@H](C3=NN=C(N32)C)CC(=O)N)C4=CC=C(C=C4)Cl)C
Outline: as §1

[3] = compound: CC1=C2C(=CC=C1)N=C(N(C2=O)C3=CC=CC=C3C)CN4C=NC5=C(N=CN=C54)N
Outline: as §1

[4] = compound: Cc1sc2c(c1C)C(c1ccc(Cl)cc1)=N[C@@H](CC(=O)OC(C)(C)C)c1nnc(C)n1-2
Outline: as §1

[5] = compound: c1ccc([C@@H]2C[C@H]2NC2CCNCC2)cc1
Outline: as §1

UniProt Q9BPX3, sequence (Q9BPX3 whole entry, looked up): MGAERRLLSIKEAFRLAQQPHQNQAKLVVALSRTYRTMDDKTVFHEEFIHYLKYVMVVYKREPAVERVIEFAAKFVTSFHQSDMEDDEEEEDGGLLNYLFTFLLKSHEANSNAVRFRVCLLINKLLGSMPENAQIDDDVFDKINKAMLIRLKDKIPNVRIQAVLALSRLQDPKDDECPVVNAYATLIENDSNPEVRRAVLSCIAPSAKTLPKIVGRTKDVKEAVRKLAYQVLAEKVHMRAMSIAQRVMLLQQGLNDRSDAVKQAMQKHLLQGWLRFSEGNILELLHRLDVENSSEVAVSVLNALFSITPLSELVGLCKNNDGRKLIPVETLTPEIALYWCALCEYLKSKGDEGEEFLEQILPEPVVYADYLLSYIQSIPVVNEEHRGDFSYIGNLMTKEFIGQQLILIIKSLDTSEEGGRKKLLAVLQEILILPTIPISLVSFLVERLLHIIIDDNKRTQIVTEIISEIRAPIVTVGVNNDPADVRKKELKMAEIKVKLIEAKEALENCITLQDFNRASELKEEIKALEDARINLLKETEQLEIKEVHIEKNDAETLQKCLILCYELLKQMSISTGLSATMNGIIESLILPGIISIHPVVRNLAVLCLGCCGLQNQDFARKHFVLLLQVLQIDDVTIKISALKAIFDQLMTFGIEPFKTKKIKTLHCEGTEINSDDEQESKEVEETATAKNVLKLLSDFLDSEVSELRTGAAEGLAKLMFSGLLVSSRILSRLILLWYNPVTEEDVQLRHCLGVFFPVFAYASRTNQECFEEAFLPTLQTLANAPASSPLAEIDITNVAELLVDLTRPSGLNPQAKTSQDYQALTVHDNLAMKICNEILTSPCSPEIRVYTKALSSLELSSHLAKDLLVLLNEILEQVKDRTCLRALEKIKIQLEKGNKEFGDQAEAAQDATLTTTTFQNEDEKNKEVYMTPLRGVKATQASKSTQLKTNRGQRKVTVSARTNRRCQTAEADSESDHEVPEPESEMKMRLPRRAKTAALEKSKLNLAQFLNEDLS
UniProt Q9UHQ1, sequence (Q9UHQ1 whole entry, looked up): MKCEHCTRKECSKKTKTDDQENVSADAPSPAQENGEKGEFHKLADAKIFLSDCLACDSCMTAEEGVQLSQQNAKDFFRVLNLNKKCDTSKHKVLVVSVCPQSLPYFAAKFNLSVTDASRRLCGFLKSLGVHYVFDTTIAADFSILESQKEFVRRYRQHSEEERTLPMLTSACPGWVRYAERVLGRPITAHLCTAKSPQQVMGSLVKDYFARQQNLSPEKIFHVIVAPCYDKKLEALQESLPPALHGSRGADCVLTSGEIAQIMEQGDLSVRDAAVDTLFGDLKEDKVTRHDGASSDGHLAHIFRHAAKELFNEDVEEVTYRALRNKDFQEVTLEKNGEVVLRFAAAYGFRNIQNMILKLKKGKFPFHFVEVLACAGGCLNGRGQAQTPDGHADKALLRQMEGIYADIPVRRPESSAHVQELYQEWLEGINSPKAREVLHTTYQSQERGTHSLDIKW
UniProt Q9NVE7, sequence (Q9NVE7 whole entry, looked up): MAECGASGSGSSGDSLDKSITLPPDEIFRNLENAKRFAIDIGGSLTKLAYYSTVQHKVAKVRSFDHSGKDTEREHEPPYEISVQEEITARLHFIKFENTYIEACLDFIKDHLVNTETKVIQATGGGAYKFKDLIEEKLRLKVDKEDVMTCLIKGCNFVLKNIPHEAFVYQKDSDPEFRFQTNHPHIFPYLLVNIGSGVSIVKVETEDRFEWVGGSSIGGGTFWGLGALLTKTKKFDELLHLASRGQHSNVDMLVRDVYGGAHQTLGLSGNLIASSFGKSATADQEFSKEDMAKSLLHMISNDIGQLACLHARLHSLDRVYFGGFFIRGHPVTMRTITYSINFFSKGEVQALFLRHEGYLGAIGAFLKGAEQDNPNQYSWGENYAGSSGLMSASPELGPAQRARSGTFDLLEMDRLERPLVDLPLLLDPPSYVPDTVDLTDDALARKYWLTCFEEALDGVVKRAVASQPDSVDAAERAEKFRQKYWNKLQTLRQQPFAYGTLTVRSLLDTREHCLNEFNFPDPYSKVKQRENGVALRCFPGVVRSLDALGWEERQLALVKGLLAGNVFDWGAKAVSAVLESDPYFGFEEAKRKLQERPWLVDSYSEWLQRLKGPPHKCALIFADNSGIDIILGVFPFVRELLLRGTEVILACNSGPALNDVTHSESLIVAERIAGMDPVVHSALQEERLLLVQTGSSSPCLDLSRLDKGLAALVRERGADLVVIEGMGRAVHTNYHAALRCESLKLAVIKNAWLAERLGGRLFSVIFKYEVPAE
UniProt P15559, sequence (P15559 whole entry, looked up): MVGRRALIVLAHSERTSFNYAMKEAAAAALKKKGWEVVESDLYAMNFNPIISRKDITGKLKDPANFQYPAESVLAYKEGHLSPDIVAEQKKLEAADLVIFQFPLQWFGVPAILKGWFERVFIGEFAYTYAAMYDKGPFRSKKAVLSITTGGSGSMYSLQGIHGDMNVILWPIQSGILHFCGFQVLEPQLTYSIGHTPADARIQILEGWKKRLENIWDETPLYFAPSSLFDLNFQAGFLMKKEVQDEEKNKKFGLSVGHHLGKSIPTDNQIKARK
UniProt Q13416, sequence (Q13416 whole entry, looked up): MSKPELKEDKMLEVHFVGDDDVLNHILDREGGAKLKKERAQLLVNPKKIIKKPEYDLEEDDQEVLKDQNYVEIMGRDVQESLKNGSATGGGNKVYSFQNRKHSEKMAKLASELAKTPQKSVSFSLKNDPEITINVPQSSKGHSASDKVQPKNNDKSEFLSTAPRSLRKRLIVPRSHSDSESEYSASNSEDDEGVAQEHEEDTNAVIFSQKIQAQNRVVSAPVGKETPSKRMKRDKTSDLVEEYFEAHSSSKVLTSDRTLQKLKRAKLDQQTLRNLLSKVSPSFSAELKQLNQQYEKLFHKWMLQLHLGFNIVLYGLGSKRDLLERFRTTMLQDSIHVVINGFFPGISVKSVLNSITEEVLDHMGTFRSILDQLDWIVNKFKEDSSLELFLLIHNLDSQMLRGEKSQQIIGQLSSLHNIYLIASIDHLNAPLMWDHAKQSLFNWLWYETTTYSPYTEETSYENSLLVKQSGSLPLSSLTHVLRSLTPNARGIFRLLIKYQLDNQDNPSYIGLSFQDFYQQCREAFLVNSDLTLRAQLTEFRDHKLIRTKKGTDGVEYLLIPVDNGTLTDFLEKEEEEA
UniProt Q9NPF4, sequence (Q9NPF4 whole entry, looked up): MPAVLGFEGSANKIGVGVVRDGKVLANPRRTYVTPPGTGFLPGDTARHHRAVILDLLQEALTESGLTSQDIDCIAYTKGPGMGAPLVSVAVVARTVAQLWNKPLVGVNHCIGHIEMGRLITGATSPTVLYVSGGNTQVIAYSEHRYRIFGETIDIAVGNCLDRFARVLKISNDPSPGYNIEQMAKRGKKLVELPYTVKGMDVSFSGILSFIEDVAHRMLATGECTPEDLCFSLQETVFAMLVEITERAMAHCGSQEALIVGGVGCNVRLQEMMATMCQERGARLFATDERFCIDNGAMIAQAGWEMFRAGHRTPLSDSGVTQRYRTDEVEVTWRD
UniProt Q96RE7, sequence (Q96RE7 whole entry, looked up): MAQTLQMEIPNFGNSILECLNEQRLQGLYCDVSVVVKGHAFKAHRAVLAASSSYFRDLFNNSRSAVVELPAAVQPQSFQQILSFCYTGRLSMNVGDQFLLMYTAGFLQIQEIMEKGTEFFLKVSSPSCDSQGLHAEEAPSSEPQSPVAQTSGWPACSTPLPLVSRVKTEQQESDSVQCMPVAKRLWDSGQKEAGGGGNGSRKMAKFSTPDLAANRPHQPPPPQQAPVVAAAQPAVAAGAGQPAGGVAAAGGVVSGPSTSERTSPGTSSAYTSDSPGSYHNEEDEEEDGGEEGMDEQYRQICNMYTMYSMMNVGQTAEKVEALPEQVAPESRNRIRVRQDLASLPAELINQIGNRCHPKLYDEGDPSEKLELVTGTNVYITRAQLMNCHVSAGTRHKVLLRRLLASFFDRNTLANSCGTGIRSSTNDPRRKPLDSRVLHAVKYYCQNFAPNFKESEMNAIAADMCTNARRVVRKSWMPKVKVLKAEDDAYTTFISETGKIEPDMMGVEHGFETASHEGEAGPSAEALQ
UniProt Q6N069, sequence (Q6N069 whole entry, looked up): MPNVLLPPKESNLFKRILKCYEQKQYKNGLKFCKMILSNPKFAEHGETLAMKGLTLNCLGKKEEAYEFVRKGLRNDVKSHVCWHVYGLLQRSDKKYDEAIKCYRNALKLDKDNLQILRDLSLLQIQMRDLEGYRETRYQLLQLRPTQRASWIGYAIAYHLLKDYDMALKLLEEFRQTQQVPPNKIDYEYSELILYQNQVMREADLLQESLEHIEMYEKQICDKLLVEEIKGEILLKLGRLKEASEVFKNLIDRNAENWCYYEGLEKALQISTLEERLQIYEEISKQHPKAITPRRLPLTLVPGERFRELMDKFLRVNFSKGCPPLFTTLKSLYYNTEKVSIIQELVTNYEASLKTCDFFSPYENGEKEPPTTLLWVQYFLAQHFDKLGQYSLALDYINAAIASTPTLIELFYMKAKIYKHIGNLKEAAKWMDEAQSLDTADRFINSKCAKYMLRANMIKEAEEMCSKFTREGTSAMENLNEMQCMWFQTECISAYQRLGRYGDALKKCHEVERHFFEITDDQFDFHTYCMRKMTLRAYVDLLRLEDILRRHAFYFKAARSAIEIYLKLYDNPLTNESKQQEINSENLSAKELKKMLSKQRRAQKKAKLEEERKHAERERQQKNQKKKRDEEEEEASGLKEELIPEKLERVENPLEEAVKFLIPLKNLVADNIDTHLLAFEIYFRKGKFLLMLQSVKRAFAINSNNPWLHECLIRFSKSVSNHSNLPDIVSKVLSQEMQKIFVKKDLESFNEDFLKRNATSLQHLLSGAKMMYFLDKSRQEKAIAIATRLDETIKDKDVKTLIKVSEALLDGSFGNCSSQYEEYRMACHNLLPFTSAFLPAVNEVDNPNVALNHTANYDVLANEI

Target	log2 fold change [1]	log2 fold change [2]	log2 fold change [3]	log2 fold change [4]	log2 fold change [5]
NCKAP1L (UniProt P55160)	-0.002	0.021	-0.106	-0.061	0.005
PANK4 (UniProt Q9NVE7)	-0.009	-0.025	0.026	0.003	-0.013
NACC1 (UniProt Q96RE7)	0.013	-0.004	0.027	0.013	0.033
ORC2 (UniProt Q13416)	-0.052	-0.011	-0.012	0.025	0.044
NQO1 (UniProt P15559)	0.433 (active)	0.025	0.223	-0.008	-0.016
OSGEP (UniProt Q9NPF4)	-0.007	0.031	0.036	0.063	0.011
NAA16 (UniProt Q6N069)	0.027	0.01	0.168	0.065	–
NCAPG (UniProt Q9BPX3)	-0.031	0.013	-0.007	0.013	0.03
NARF (UniProt Q9UHQ1)	-0.023	-0.005	0.017	-0.019	0
